Compound activity as filed in PubChem.
Giardia FBPA inh: blocks Giardia fructose-bisphosphate aldolase activity; purified Giardia FBPA; Potency, µM (doses to about 59.6 µM), for the others: top-dose activity, negative = inhibition, usual class: inhibitors; 290,000 compounds, 0.71% hits; also: potency is read from the fitted curve at half-maximal effect; % is scaled to controls: 0 for no effect and ±100 for the full control effect; nearly all actives have a fitted effect of over 55% in size
Target sequence (A8B2U2 whole entry, looked up): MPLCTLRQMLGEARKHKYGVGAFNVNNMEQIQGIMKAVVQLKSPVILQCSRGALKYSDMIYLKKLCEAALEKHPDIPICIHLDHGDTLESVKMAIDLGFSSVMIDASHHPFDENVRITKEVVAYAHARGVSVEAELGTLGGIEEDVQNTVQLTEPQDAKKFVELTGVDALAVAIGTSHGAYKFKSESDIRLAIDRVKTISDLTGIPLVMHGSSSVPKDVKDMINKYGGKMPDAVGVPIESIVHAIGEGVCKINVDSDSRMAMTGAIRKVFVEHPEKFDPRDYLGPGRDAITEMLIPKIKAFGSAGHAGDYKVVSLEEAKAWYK
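40 nM FBPA preincubated 10 min at RT with compound (up to 57.5 uM final), then substrate plus GAPDH/TPI/NAD/arsenate coupling and diaphorase/resazurin added. Fluorescence read after 20 min at RT, 525/598 nm.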
Pf growth 48h: P. falciparum growth inhibition at 48 hours (one generation); P. falciparum luciferase growth in erythrocytes, 48 h; Potency, µM (top dose mostly 28.7 µM), inactives show at the top dose activity change, negative = inhibition, actives largely listed as inhibitors; 310,000 compounds, 5.9% hits; AID 504832; also: potency is read from the fitted curve at half-maximal effect; % is scaled to controls: 0 for no effect and ±100 for the full control effect
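Firefly luciferase activity from engineered P. falciparum reports growth; inhibitors lower the luminescent signal. Cultures contained 2% hematocrit erythrocytes at 0.1% final parasitemia.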
NS1 inh: influenza NS1 inhibition. Potency, µM (top dose mostly 46.1 µM), for inactives: at the highest dose activity, positive = more growth. 270,000 compounds, 0.4% hits. AID 2326; calls by dose curve; also: potency is read from the fitted curve at half-maximal effect; actives are rising curves; nearly all actives have a fitted effect of over 50% in size
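Recovery from NS1-induced slow growth read by OD600 in budding yeast switched to galactose assay medium (pH 6.0, -URA) at 1:100 dilution. Compound 23 nl per well; the matching strain lacking NS1 serves as control.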
Pf growth 96h: inhibits malaria parasite growth, 96 h; 320,000 compounds, 6.9% hits; P. falciparum luciferase reporter growth, 96 h; AID 504834; Potency, µM (top dose mostly 28.7 µM), inactives show at the top dose activity change, negative = inhibition, actives largely listed as inhibitors; also: potency is read from the fitted curve at half-maximal effect; % is scaled to controls: 0 for no effect and ±100 for the full control effect
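Delayed-death screen, second-generation endpoint: infected erythrocytes, 2% hematocrit, 0.05% parasitemia final; 96 hours at 37 C, 5% CO2; luciferase detection reagent; luminescence decrease equals reduced growth.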
Shiga inhibitor: Shiga toxin inhibition. 290,000 compounds, 9.2% hits. AID 2315. Vero cells, Shiga toxin protein synthesis inhibition reporter. inhibition, % at 38.7 µM; in the data active = inhibition mostly above about 28%, no sharp cut-off; inactive = mostly below about 43%; also: 0% is about no effect
CHX counter: counter-screen hit for Shiga toxin inhibitors, cycloheximide; cell reporter, cycloheximide protein synthesis inhibition counterscreen; max response, %; 300,000 compounds, 12% hits; in the data active = max response mostly above about 13%, no sharp cut-off; inactive = mostly below about 14%; also: read at 38.3 µM for the half of the compounds with a filed dose; 0% is about no effect
The depositor's hits bear a star; i = inactive; ? = inconclusive; nt = no result given; + = active, no number. Only some compounds are listed: those with a hit (about 21% of all), similar ones and a draw of the others. Unless noted, calls follow the shape of the dose curve; as a rule, active = well fitted curve in the direction sought with a large enough effect; inconclusive = small, poorly fitted or top-dose-only effect, or another doubt; inactive = no such curve, though single readings can be large; an effect the other way counts as inactive or inconclusive.

SMILES	Giardia FBPA inh	Pf growth 48h	NS1 inh	Pf growth 96h	Shiga inhibitor	CHX counter
Nc1nc(NCC2CCCO2)nc(Nc2ccccc2)c1[N+](=O)[O-] (stereo not drawn)	4%	10µM*	5%	?	-2	-3
Cc1cc(C)cc(OC(C)C(=O)Nc2ccc3c(c2)n(C)c(=O)n3C)c1 (stereo not drawn)	-3%	-6%	-11%	0.93µM*	-1	-3
O=C(/C=C\c1ccccc1)Nc1ccc(NC(=O)c2ccco2)cc1	4%	?	nt	15%	5	4
O=C(Nc1ccc(F)c(F)c1)c1ccc(F)c(S(=O)(=O)N2CCC3(CC2)OCCO3)c1	-6%	?	nt	10µM*	22	10
Cc1ccc(NS(=O)(=O)c2cc(NC(=O)c3cc4c(s3)CCCC4)ccc2C)c(C)c1	3%	?	8%	10µM*	22	-2
Cn1c(=O)c2c(nc(N3CCC(C(N)=O)CC3)n2CCSc2nc3ccccc3s2)n(C)c1=O	-21%	2.9µM*	-2%	3%	-14	13
CC(C)Cc1cc(CNC(=O)C2CCC(=O)N(Cc3cccc(C(F)(F)F)c3)C2)on1 (stereo not drawn)	nt	1%	14%	?	13	1
Cc1ccc(S(=O)(=O)N(CC(=O)NCC2CCCO2)Cc2cccc(C)c2)cc1 (stereo not drawn)	nt	-12%	6%	81%	0	-2
COc1ccc(C)cc1S(=O)(=O)N1CCCC(C(=O)NC2CC2)C1 (stereo not drawn)	nt	9%	-5%	-18%	-23	0
COc1ccc(C[C@](C)(N)C(=O)O)cc1OC	nt	?	nt	-14%	nt	nt
COC(=O)C1=C(C)NC(=O)/C1=C\c1cc(C)n(-c2ccccc2C)c1C	-24%	nt	13%	9.3µM*	-10	-5
CC(=O)c1ccc(N2CCN(S(=O)(=O)c3ccc4c(c3)CC(C)N4C(=O)C3CC3)CC2)cc1 (stereo not drawn)	nt	7.4µM*	-4%	?	-4	-1
COc1ccc(OCC(=O)N/N=C2\CCCc3ccccc32)cc1	4%	30%	-8%	?	-21	0
O=C(Nc1cccc(C(=O)Nc2ccc(Cl)cn2)c1)c1ccccc1	5%	20%	2%	?	58	10
c1ccc(-c2onc3cc4c(cc23)OCCO4)cc1	-23%	166%	-73%	39%	+	35*
O=c1ccn(C2OC(COP(=O)(O)OC3C(CO)OC(n4ccc(=O)[nH]c4=O)C3O)C(O)C2O)c(=O)[nH]1 (stereo not drawn)	nt	-4%	nt	-13%	nt	nt
CCN(CC)S(=O)(=O)c1ccc(N2CCOCC2)c(NC(=O)c2ccc3ccccc3c2)c1	-3%	?	4%	12µM*	14	-4
C/C(=N\NC(=O)c1ccccn1)C12CC3CC(CC(C3)C1)C2	-14%	46%	2%	208%	54*	31*
N#C/C(=C/Nc1ccccc1)c1ccsc1	?	96%	3%	77%	42*	27*
Cc1cc(OCC(=O)Nc2ccc(N3CCN(C(=O)c4ccco4)CC3)cc2)cc(C)c1Cl	15%	9.3µM*	-3%	?	-11	-2
Cc1ccc(CSc2ccc3nnc(-c4cccnc4)n3n2)cc1	6%	?	2%	?	-12	-8
CC(C)(C)C(=O)NC1CC2CCCC(C1)N2C(=O)Nc1ccccc1 (stereo not drawn)	3%	?	6%	?	-6	-1
CC1(C)CSC(=NCCc2ccccc2)N1	16%	17%	-6%	28%	54*	14*
C/C(=N\NC(=O)CCn1nnc2ccccc21)c1cccs1	4%	30%	-4%	39%	51*	33*
COc1cccc2sc(/N=C/N(C)C)nc12	3%	66%	2%	42%	50*	10*
SMILES	Giardia FBPA inh	Pf growth 48h	NS1 inh	Pf growth 96h	Shiga inhibitor	CHX counter
Cc1ccc(NC(=O)COC(=O)C2CCC2)cc1S(=O)(=O)N1CCCCC1	nt	8%	nt	?	nt	nt
Cc1cc(C)n(-c2nc3c(c(=O)n(Cc4ccc(Cl)c(Cl)c4)c(=O)n3C)n2C)n1	nt	nt	11%	nt	nt	nt
CC(C)Oc1ccc(CN2CCC(n3nccc3NC(=O)CCc3ccccc3)CC2)cc1	3%	?	-4%	-14%	-7	6
COc1ccc(NC(=O)C(C)Sc2nnc3c4c(nc(-c5ccc(OC)cc5)n23)CC(C)(C)OC4)cc1 (stereo not drawn)	0%	2.9µM*	0%	?	-1	-2
Fc1ccc(CSc2ccc3nnc(-c4cccs4)n3n2)cc1	6%	11%	-2%	?	-6	-2
CC(=O)C1=C(O)CC(c2ccccc2)CC1=NCCc1c(C)[nH]c2ccccc12 (stereo not drawn)	1%	7.4µM*	-8%	-27%	-19	-6
CCN(C(=O)COC(=O)CCc1ccc(OC)cc1)c1c(N)n(Cc2ccccc2)c(=O)[nH]c1=O	nt	-20%	nt	0%	nt	nt
CCCCOc1ccc(Cc2cnc(N)nc2N)cc1	4%	?	-2%	?	20	2
COC(=O)c1ccc(/C=C(\C#N)c2nc3ccccc3s2)cc1	0%	35%	-10%	18%	37	12
Cc1nn(C)c(C(=O)N/N=C/c2ccncc2)c1Cl	nt	5%	2%	17%	17	5
CN(C)C(=O)[C@@H]1C[C@H]1[C@@H](NC(=O)OCc1ccccc1)c1ccccc1	6%	1%	-7%	-19%	-3	0
COc1c(C(=O)Nc2nnc(C3CC3)s2)csc1Cl	nt	104%	-30%	112%	54*	36*
Cc1ccc(C(=O)Nc2ccccc2C(=O)N2CCCCC2C)cc1 (stereo not drawn)	nt	-16%	-19%	12µM*	24	6
COc1ccc(-n2ncc3c(=O)n(CC(=O)Nc4ccc5c(c4)OCCO5)cnc32)cc1	2%	17%	8%	4.7µM*	-2	-3
O=C(N/N=C\c1cccnc1)c1ccc(Br)s1	-6%	20%	-31%	-25%	60	34*
O=C(Nc1ccc(C(F)(F)F)cc1)c1cnc(N2CCN(c3ccccn3)CC2)c2ccccc12	-1%	?	nt	22%	-2	9
CCOc1ccc(N2CC(C(=O)N3CCN(C(=O)c4ccco4)CC3)CC2=O)cc1 (stereo not drawn)	7%	-10%	?	0%	7	4
O=C(CSc1nnc(CNC(=O)c2ccc(F)cc2)o1)NCC1CCCO1 (stereo not drawn)	6%	-15%	-4%	31%	-6	-3
C=C(COC)C1=CCC(C(=O)OC)(C(=O)OC)[C@@H](C[N+](=O)[O-])c2ccccc21	-2%	nt	nt	nt	nt	nt
